In paper PMC4552634, “A New Set of Chemical Starting Points with Plasmodium falciparum Transmission-Blocking Potential for Antimalarial Drug Discovery” (PLoS ONE, 2015):
Hit rate of the full screen: of about 13,000 compounds, about 3,200 (25%) showed an effect of 50% or more. This is one part of the list.

Each compound was assayed on P. falciparum stage V gametocytes. Conditions: 48 h, 5 µM; inhibitor.
Set-up: BacTiter-Glo ATP luminescence viability of purified stage V gametocytes in 384-well plates, per cent inhibition versus DMSO

| SMILES | % Inhibition |
| --- | --- |
| NC(=NCc1ccccc1)Nc1cccc(Cc2ccccc2)n1 [TCMDC-138951] | 107.9% |
| Cn1c(-c2ccccc2)cc2c3c(=O)cc(C(F)(F)F)[nH]c3ccc21 [TCMDC-123876] | 31.04% |
| COc1cc(C(=O)N2CCOC(CCN3CCC[C@H]3C(=O)Nc3ccccc3)(c3ccc(Cl)c(Cl)c3)C2)cc(OC)c1OC (stereo partly drawn) [TCMDC-135571] | 90.6% |
| CC[C@H]1CN2CC[C@@H]1C[C@H]2[C@H](O)c1cc(N2CCC(CO)CC2)nc2ccc(OC)cc12 [TCMDC-141418] | 34.66% |
| O=C(NC1CCCCC1)C(c1cccs1)N(CCc1ccccc1)C(=O)c1ccco1 (stereo not drawn) [TCMDC-123798] | -17.48% |
| Cc1nn(CCOC(=O)NC(NCC2COc3ccccc3O2)C(Cl)(Cl)Cl)cc1[N+](=O)[O-] (stereo not drawn) [TCMDC-124139] | 72.15% |
| CC(C)(C)OC(=O)Cn1cnc2cc(NC(=O)c3cc([N+](=O)[O-])cc([N+](=O)[O-])c3)ccc21 [TCMDC-131910] | -17.84% |
| Cc1cccc2nc(-c3ccc(-c4ccc(NC(=O)c5cncn5C)cc4)s3)[nH]c12 [TCMDC-137067] | 9.475% |
| CN1CCC(N2CCN(Cc3cccc(-c4cccc(-c5nc6ccccc6[nH]5)c4)c3)CC2)CC1 [TCMDC-133878] | 70.79% |
| CCN1CCN(c2cc(C)c3cc(NC(=O)c4cccc(OC)c4)ccc3n2)CC1 [TCMDC-125573] | 10.75% |
| O=C(N[C@@H](Cc1ccccc1)[C@H](O)CNCCC(F)(F)F)c1cccc(OCC2CC2)c1 [TCMDC-136610] | 48.68% |
| COc1cc(F)c2ncc(Cl)c(CCN3CCC(NCc4ccc5c(c4)NC(=O)CO5)CC3)c2c1 [TCMDC-135623] | 24.82% |
| CCCN(CCCCNC(=O)c1ccc(-c2cccnc2)cc1)C1CCc2c(O)cccc2C1 (stereo not drawn) [TCMDC-139071] | -19.52% |
| NC(=O)C1CCN(Cc2cccc(-c3cccc(-c4nc5ccc(F)cc5[nH]4)c3)c2)CC1 [TCMDC-132686] | -35.6% |
| COc1ccc2nccc([C@@H](O)CN3CCC(NCCOc4cccc(C(F)(F)F)c4Cl)CC3)c2c1 [TCMDC-140661] | 20.87% |
| CCN(CC)c1ccc(C(c2ccc(N(CC)CC)cc2)c2ccc([N+](=O)[O-])cc2)cc1 [TCMDC-131286] | -67.18% |
| COc1ccc(NC(=O)/C=C/c2ccc(Oc3ccccc3Cl)c([N+](=O)[O-])c2)cc1OCCN(C(C)C)C(C)C [TCMDC-140388] | -71.01% |
| CC(C)(C)c1ccc(NC(=O)c2ccc(CN3CCCN(CC4CCCCC4)CC3)cc2)cc1 [TCMDC-136428] | -70.52% |
| O=C(Cc1cnc[nH]1)Nc1cccc(-c2cccc(-c3nc4ccccc4[nH]3)c2)c1 [TCMDC-136940] | -12.56% |
| CC(C)CCCC(C)(C)NC[C@@H](O)[C@H](Cc1ccccc1)NC(=O)c1cc(NC(C)C)cc(N2CCCCS2(=O)=O)c1F [TCMDC-135540] | 50.35% |
| COc1ccc2ncc(C#N)c(CCN3CCC(NCc4ccc5c(n4)NC(=O)CS5)CC3)c2n1 [TCMDC-135188] | -9.823% |

| SMILES | % Inhibition |
| --- | --- |
| CCNC[C@@H](O)[C@H](Cc1ccccc1)NC(=O)c1cc2c3c(c1)c(CC)cn3CCS(=O)(=O)N2C [TCMDC-135800] | 27.6% |
| O=C(Nc1cccc(C(F)(F)F)c1)c1cccc(S(=O)(=O)NCC2CCN(CC3CCCCC3)CC2)c1 [TCMDC-133684] | -26.22% |
| N#CCOc1c(C2CCN(CCCCNC(=O)c3ccc(-c4ccc(C(F)(F)F)cc4)cc3)CC2)ccc2c1CCCC2 [TCMDC-138769] | 92.11% |
| CCN(CC)CCCN(C(=O)Nc1c(Cl)cncc1Cl)c1nc(-c2ccc(F)cc2)cs1 [TCMDC-136666] | -35.52% |
| COc1ccc2nccc([C@@H](O)CN3CCC(NCc4ccc5c(n4)NC(=O)CS5)C(F)C3)c2c1 (stereo partly drawn) [TCMDC-141718] | -27.67% |
| Cc1ccccc1C1CCN(C2CCC(NC(=O)c3cc4cc(C(C)C)ccc4[nH]3)CC2)CC1 (stereo not drawn) [TCMDC-133554] | 15.06% |
| O=C(/C=C/c1cccs1)NCC(NCCCNc1cc(=O)c2ccccc2[nH]1)c1cc(Br)cc(Br)c1 (stereo not drawn) [TCMDC-140318] | -18.64% |
| O=C(/C=C/c1ccc(Cl)c(Cl)c1)NCCCCCN1CCC(NC(=O)NCCc2ccccc2)CC1 [TCMDC-135707] | -32.39% |
| OC1CCCN(Cc2cccc(-c3ccc(-c4nc5ccc(C(F)(F)F)cc5[nH]4)cc3)c2)C1 (stereo not drawn) [TCMDC-133814] | -59.43% |
| CO/C(=C\C=C\c1cc2cc(Cl)c(Cl)cc2[nH]1)C(=O)NC1CCN(CCOc2ccccc2)CC1 [TCMDC-139454] | 27.46% |
| Cc1ccc(Nc2nccc(NCC(O)c3cccc(C)c3)n2)cc1 (stereo not drawn) [TCMDC-136569] | -32.98% |
| COc1cc2nc(N3CCC(CNC(=O)c4ccc(-c5ccc(Cl)cc5)cc4)CC3)nc(N)c2cc1OC [TCMDC-138718] | 145.1% |
| N#Cc1ccc2nc(-c3ccccc3)[nH]c2c1 [TCMDC-137223] | 19.91% |
| O=C(Nc1ccc(OC2CCN(Cc3ccccc3)C2)c(Cl)c1)c1ccco1 (stereo not drawn) [TCMDC-133971] | 37.01% |
| CCCN1CCN(CCCNC(=O)c2cc3c(-c4ccc(Cl)cc4)nn(C)c3s2)CC1 [TCMDC-124731] | 12.34% |
| Cc1cc(CN2CC[C@H](NC(=O)c3ccc(Cl)c(Cl)c3)C2)ccc1OC1CCN(Cc2ccccc2)CC1 [TCMDC-140282] | -33.37% |
| Cc1ccc(NC(=O)N2CCC(n3c(-c4ccccc4)nc4cccnc43)CC2)cc1F [TCMDC-124742] | 24.56% |
| O=C1CCCN1CCCNCc1ccc(-c2ccc(-c3nc4ccc(F)cc4[nH]3)s2)cc1 [TCMDC-132756] | -11.94% |
| CN(C)CCN(Cc1ccccc1-c1ccc(CNCCc2ccccc2)cc1)C(=O)NC1CCCCC1 [TCMDC-140626] | 107.8% |
| COc1cc(Cc2cnc(N)nc2N)cc(OC)c1OCCCCC(=O)O [TCMDC-137352] | 14.26% |
| CCCC(C)NC(=O)/C=C/c1ccccc1-c1cccc(OC)c1 (stereo not drawn) [TCMDC-136229] | -11.68% |
